According to PubChem BioAssay (NCATS):
Records with an inconclusive call do not appear. The source made the active and inactive calls. Calls come from the whole dose curve; as a rule, active = well fitted inhibition curve with a large enough effect; inconclusive = small, poorly fitted or top-dose-only effect; inactive = flat fitted curve, though single readings scatter.

Key:
[1] = qHTS profiling for inhibitors of Plasmodium falciparum proliferation (AID 504749); note: nearly all actives have a fitted effect of over 60% in size;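 for activity, negative = inhibition: 0% = DMSO vehicle and full inhibition = artemisinin control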; conditions: P. falciparum in erythrocytes, SYBR Green DNA, 72 h
How it was run: (§1)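 Readout was DNA-dye fluorescence from lysed cultures, ex 485/em 535 nm. Parasitized red cells had grown 72 h with compound; data scaled between 0.29 uM artemisinin and DMSO wells and corrected using vehicle-only plates.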

ATS189 = assay: as above; conditions: P. falciparum in erythrocytes, SYBR Green DNA, 72 h; series mostly up to 28.7 µM
How it was run: as §1

CP185 = assay: as above; conditions: P. falciparum in erythrocytes, SYBR Green DNA, 72 h; series mostly up to 28.7 µM
How it was run: as §1

CP191 = assay: as above; conditions: P. falciparum in erythrocytes, SYBR Green DNA, 72 h; series mostly up to 28.7 µM
How it was run: as §1

CP192 = assay: as above; conditions: P. falciparum in erythrocytes, SYBR Green DNA, 72 h; series mostly up to 28.7 µM
How it was run: as §1

CP194 = assay: as above; conditions: P. falciparum in erythrocytes, SYBR Green DNA, 72 h; series mostly up to 28.7 µM
How it was run: as §1

CP201 = assay: as above; conditions: P. falciparum in erythrocytes, SYBR Green DNA, 72 h; series mostly up to 28.7 µM
How it was run: as §1

CP203 = assay: as above; conditions: P. falciparum in erythrocytes, SYBR Green DNA, 72 h; series mostly up to 28.7 µM
How it was run: as §1

CP211 = assay: as above; conditions: P. falciparum in erythrocytes, SYBR Green DNA, 72 h; series mostly up to 28.7 µM
How it was run: as §1

CP215 = assay: as above; conditions: P. falciparum in erythrocytes, SYBR Green DNA, 72 h; series mostly up to 28.7 µM
How it was run: as §1

CP247 = assay: as above; conditions: P. falciparum in erythrocytes, SYBR Green DNA, 72 h; series mostly up to 28.7 µM
How it was run: as §1

3D7 = assay: as above; conditions: P. falciparum in erythrocytes, SYBR Green DNA, 72 h; series mostly up to 28.7 µM
How it was run: as §1

AA1029 = assay: as above; conditions: P. falciparum in erythrocytes, SYBR Green DNA, 72 h; series mostly up to 28.7 µM
How it was run: as §1

AS120 = assay: as above; conditions: P. falciparum in erythrocytes, SYBR Green DNA, 72 h; series mostly up to 28.7 µM
How it was run: as §1

ATS95 = assay: as above; conditions: P. falciparum in erythrocytes, SYBR Green DNA, 72 h; series mostly up to 28.7 µM
How it was run: as §1

C2A = assay: as above; conditions: P. falciparum in erythrocytes, SYBR Green DNA, 72 h; series mostly up to 28.7 µM
How it was run: as §1

CP217 = assay: as above; conditions: P. falciparum in erythrocytes, SYBR Green DNA, 72 h; series mostly up to 28.7 µM
How it was run: as §1

CP237 = assay: as above; conditions: P. falciparum in erythrocytes, SYBR Green DNA, 72 h; series mostly up to 28.7 µM
How it was run: as §1

CP238 = assay: as above; conditions: P. falciparum in erythrocytes, SYBR Green DNA, 72 h; series mostly up to 28.7 µM
How it was run: as §1

7G8 = assay: as above; conditions: P. falciparum in erythrocytes, SYBR Green DNA, 72 h; series mostly up to 28.7 µM
How it was run: as §1

[2] = at 28.7 µM (top of the series), parasite line A
Potency is the fitted concentration of half-maximal effect.

CCCCCCCC/C=C\CCCCCCCC(=O)NCc1ccc(O)c(OC)c1
inactive: Potency (CP192) | Potency (CP194) | Potency (CP201) | Potency (CP203) | Potency (CP211) | Potency (CP215)
active: Potency ([1]; parasite line A) 7.08 µM | Potency (ATS189) 8.91 µM | Potency (CP185) 11.2 µM | Potency (CP191) 12.6 µM | Potency (CP247) 7.08 µM

NC1=NCC2c3ccccc3Cc3ccccc3N12 (stereo unspecified)
inactive: activity, negative = inhibition [1, 2] -23% | Potency (3D7) | Potency (AA1029) | Potency (AS120) | Potency (ATS189) | Potency (ATS95) | Potency (C2A) | Potency (CP185) | Potency (CP192) | Potency (CP194) | Potency (CP201) | Potency (CP211) | Potency (CP217) | Potency (CP237) | Potency (CP238) | Potency (CP247)

C[n+]1cc2c3c(ccc2c2ccc4cc5c(cc4c21)OCO5)OCO3
inactive: activity, negative = inhibition [1, 2] -18.2% | activity, negative = inhibition ([1]; at 28.7 µM (top of the series), parasite line B) -15.2% | Potency (AA1029) | Potency (AS120) | Potency (ATS95) | Potency (C2A) | Potency (CP185) | Potency (CP192) | Potency (CP194) | Potency (CP201) | Potency (CP211) | Potency (CP215) | Potency (CP237) | Potency (CP238)

CN(C)CCOC(=O)COc1ccc(Cl)cc1
inactive: activity, negative = inhibition ([1]; at 12.8 µM (top of the series), parasite line A) 18.7% | activity, negative = inhibition ([1]; at 12.8 µM (top of the series), parasite line B) -4.94% | Potency (7G8) | Potency (AA1029) | Potency (AS120) | Potency (ATS189) | Potency (ATS95) | Potency (C2A) | Potency (CP185) | Potency (CP191) | Potency (CP192) | Potency (CP201) | Potency (CP211) | Potency (CP215) | Potency (CP217) | Potency (CP238)

CN(C)C/C=C(/c1ccc(Br)cc1)c1cccnc1
active: Potency (7G8) 8.91 µM
inactive: activity, negative = inhibition [1, 2] -2.53% | Potency (3D7) | Potency (ATS189) | Potency (C2A) | Potency (CP185) | Potency (CP194) | Potency (CP201) | Potency (CP215) | Potency (CP217) | Potency (CP238) | Potency (CP247)

CCCC(C(=O)OCCN(CC)CC)(c1ccccc1)c1ccccc1
active: Potency (3D7) 10 µM | Potency (7G8) 3.98 µM | Potency (AA1029) 11.2 µM | Potency (CP192) 9.53 µM | Potency (CP203) 12 µM | Potency (CP215) 12 µM | Potency (CP237) 10 µM | Potency (CP247) 8.91 µM

COc1cc(C(=O)OCCCN2CCCN(CCCOC(=O)c3cc(OC)c(OC)c(OC)c3)CC2)cc(OC)c1OC
active: Potency (3D7) 11.2 µM | Potency (7G8) 8.91 µM | Potency (AA1029) 11.2 µM | Potency (AS120) 10 µM | Potency (ATS189) 8.91 µM | Potency (CP191) 12.6 µM | Potency (CP237) 6.31 µM | Potency (CP247) 7.94 µM

CC(C)(C)c1ccc(C(=O)CCCN2CCC(OC(c3ccccc3)c3ccccc3)CC2)cc1
active: Potency ([1]; parasite line A) 10 µM | Potency (3D7) 7.94 µM | Potency (7G8) 3.55 µM | Potency (AA1029) 10 µM | Potency (AS120) 6.31 µM | Potency (ATS189) 10 µM | Potency (ATS95) 8.91 µM | Potency (CP217) 7.94 µM | Potency (CP237) 11.2 µM | Potency (CP238) 11.2 µM

CN1C[C@H](C(=O)N[C@]2(C)O[C@@]3(O)[C@@H]4CCCN4C(=O)[C@H](Cc4ccccc4)N3C2=O)C[C@@H]2c3cccc4[nH]cc(c34)C[C@H]21
active: Potency (CP194) 12 µM | Potency (CP203) 10.7 µM | Potency (CP211) 12 µM | Potency (CP215) 13.5 µM

CC(C)COCC(CN(Cc1ccccc1)c1ccccc1)N1CCCC1 (stereo unspecified)
inactive: Potency (3D7) | Potency (ATS189) | Potency (C2A) | Potency (CP191) | Potency (CP192) | Potency (CP194) | Potency (CP211) | Potency (CP217) | Potency (CP238) | Potency (CP247)
active: Potency (CP215) 7.57 µM | Potency (CP237) 5.01 µM
